Test results taken from ChEMBL document CHEMBL1157539, “Thousands of chemical starting points for antimalarial lead identification” (Nature, 2010).

Key:
Format in all cases: functional
Plasmodium falciparum [1] = assay: GSK_TCMDC: Inhibition of Plasmodium falciparum 3D7 in whole red blood cells, using parasite LDH activity as an index of growth. Test compounds present at 2uM
Plasmodium falciparum [2] = assay: GSK_TCMDC: Inhibition of Plasmodium falciparum Dd2 in whole red blood cells, using parasite LDH activity as an index of growth. Test compounds present at 2uM
HepG2 = assay: GSK_TCMDC: Percent inhibition of human HepG2 cell line. Test compounds present at 10uM.

SMILES	Inhibition (Plasmodium falciparum [1]) [%]	Inhibition (Plasmodium falciparum [2]) [%]	Inhibition (HepG2) [%]
CC(=O)N(C)C1CCN(Cc2cccc(-c3ccc(-c4nc5cc(C(F)(F)F)ccc5[nH]4)cc3)c2)C1.O=C(O)C(F)(F)F (stereo not given)	100	94	31
COc1cc(NC(=O)/C=C/c2cccc3ccoc23)ccc1OCCN(C(C)C)C(C)C.Cl	90	5	22
CC(C)(C)SC1SC(SC(C)(C)C)C(OC(=O)c2ccccc2)C(OC(=O)c2ccccc2)C1OC(=O)c1ccccc1 (stereo not given)	95	45	0
CN1CCC(c2ccc(NC(=O)c3ccc(-c4cccc(C(F)(F)F)c4)o3)cc2)CC1	86	23	23
Cc1ccc(Nc2nc(C)cc(NCc3ccc(-n4ccnc4)cc3)n2)cc1	100	100	33
COc1ccc(C(=O)C2CCN(CCCCNC(=O)c3ccc(NC(=O)c4ccc(Cl)cc4)cc3)CC2)c(OC)c1	98	13	47
Cc1cc(NCC(c2ccccc2)c2ccccc2)nc(NCC2CCCCC2)n1	100	93	12
Cc1ccc(Nc2nc(N/N=C/c3ccccc3[N+](=O)[O-])nc(Nc3ccc([N+](=O)[O-])cc3)n2)cc1C	100	81	4
Cc1ccccc1C1CCN(C2CCC(NC(=O)c3csc(-c4cccc(Cl)c4)n3)CC2)CC1 (stereo not given)	85	42	33
Cc1cc(N(C)C)nc(Nc2ccc(NC(=O)c3ccc(Br)o3)cc2)n1	100	57	1
